Test results: PubChem BioAssay (NCI)
This is part of a sample that, as a whole, favours compounds with a hit. Of some 79,000 tested, about 15% had one in any assay. The source made the active and inactive calls. Rule as the data show it: active = growth inhibition above about 70%; inactive = the rest.

Assays:
[1] = NCI Yeast Anticancer Drug Screen. Data for the wt1 strain (AID 149);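 also: 0% = growth of vehicle-treated wt1 cultures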; conditions: S. cerevisiae wt1 strain (SPY 50644) growth inhibition, active compounds read high
Procedure, shortened: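 The wt1 strain was treated with compounds, and growth was compared with vehicle-treated cultures to give inhibition.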

[2] = NCI Yeast Anticancer Drug Screen. Data for the rad50EPP+ strain (AID 151);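 also: 0% = growth of vehicle-treated control cultures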; conditions: S. cerevisiae rad50 mutant strain, active compounds read high
Procedure, shortened: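 Read-out is yeast growth inhibition relative to vehicle; cells used were the rad50EPP+ strain.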

[3] = NCI Yeast Anticancer Drug Screen. Data for the mgt1 strain (AID 153); conditions: S. cerevisiae mgt1 mutant growth inhibition, active compounds read high
Procedure, shortened: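 Measured: inhibition of mgt1 yeast growth by compound, normalized to vehicle-treated cultures.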

[4] = NCI Yeast Anticancer Drug Screen. Data for the rad50 strain (AID 155);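 also: 0% = growth of vehicle-only cultures of the same strain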; conditions: S. cerevisiae rad50 strain growth inhibition, active compounds read high
Procedure, shortened: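 Cells are treated with compound, grown, and their growth is then scored against vehicle-only cultures of the same repair-deficient yeast strain.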

[5] = NCI Yeast Anticancer Drug Screen. Data for the mec2-1 strain (AID 157); conditions: S. cerevisiae mec2-1 strain, active compounds read high
Procedure, shortened: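 Using mec2-1 yeast: add compound, measure growth, express inhibition versus vehicle-treated cultures.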

[6] = NCI Yeast Anticancer Drug Screen. Data for the rad14 strain (AID 159);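 also: 0% = growth of vehicle-treated control cultures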; conditions: S. cerevisiae rad14 strain growth inhibition, active compounds read high
Procedure, shortened: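 Readout: yeast growth inhibition, referenced to vehicle-only cultures. Strain bears a defined alteration in DNA damage repair.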

[7] = NCI Yeast Anticancer Drug Screen. Data for the sgs1 mgt1 strain (AID 161);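 also: 0% = growth of cultures given vehicle only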; conditions: S. cerevisiae sgs1 mgt1 strain, active compounds read high
Procedure, shortened: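 This yeast growth screen uses a strain with defined DNA-repair lesions; compound-treated growth is compared with vehicle-treated growth.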

[8] = NCI Yeast Anticancer Drug Screen. Data for the CLN2oe strain (AID 163);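 also: 0% = growth of vehicle-only control cultures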; conditions: S. cerevisiae CLN2oe strain, active compounds read high
Procedure, shortened: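 Whole-cell yeast growth assay. A strain engineered for altered cell-cycle control received compound, and inhibition relative to vehicle-treated cultures was recorded.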

[9] = NCI Yeast Anticancer Drug Screen. Data for the cln2 rad14 strain (AID 165);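 also: 0% = growth equal to vehicle treated cultures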; conditions: S. cerevisiae cln2 rad14 strain, active compounds read high
Procedure, shortened: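 Yeast strain cln2 rad14, bearing defects in cell cycle control and DNA repair, serves as the test system; values reflect growth inhibition compared with vehicle.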

[10] = NCI Yeast Anticancer Drug Screen. Data for the bub3 strain (AID 167); conditions: S. cerevisiae bub3 mutant strain, active compounds read high
Procedure, shortened: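 Part of a panel of yeast mutants defective in DNA damage repair or cell cycle regulation. Each strain is grown with compound, and inhibition is calculated relative to solvent-treated cultures.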

[11] = NCI Yeast Anticancer Drug Screen. Data for the wt2 strain (AID 169);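 also: 0% = growth of vehicle-treated yeast cultures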; conditions: S. cerevisiae wt2 strain growth inhibition, active compounds read high
Procedure, shortened: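 Treated yeast vs. vehicle-treated yeast: growth inhibition determined.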

[12] = NCI Yeast Anticancer Drug Screen. Data for the mlh1 strain (AID 171);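 also: 0% = growth of vehicle-treated control cultures of the same strain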; conditions: S. cerevisiae mlh1 strain growth inhibition, active compounds read high
Procedure, shortened: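 A yeast strain with a defined genetic lesion serves as the test organism. Cultures receive compound or vehicle, and growth is measured.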

[13] = NCI Yeast Anticancer Drug Screen. Data for the sgs1 strain (AID 173);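 also: 0% = growth of vehicle-only control cultures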; conditions: S. cerevisiae sgs1 mutant, active compounds read high
Procedure, shortened: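 A genetically defined yeast mutant is incubated with the test compound, and its growth is compared to that of the same strain given vehicle.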

[14] = NCI Yeast Anticancer Drug Screen. Data for the mlh1 rad18 strain (AID 175); conditions: S. cerevisiae mlh1 rad18 strain growth inhibition, active compounds read high
Procedure, shortened: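 Steps: expose repair-defective yeast to compound; measure growth; express inhibition against vehicle-treated controls.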

[15] = NCI Yeast Anticancer Drug Screen. Data for the rad18 strain (AID 177); conditions: S. cerevisiae rad18 mutant growth inhibition, active compounds read high
Procedure, shortened: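 Measured value is growth inhibition of a yeast strain bearing a DNA repair alteration, referenced to vehicle-treated cells.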

[16] = NCI Yeast Anticancer Drug Screen. Data for the rad52 strain (AID 147);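 also: 0% = growth of vehicle-treated control cultures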; conditions: S. cerevisiae rad52 mutant growth inhibition, active compounds read high
Procedure, shortened: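 Here a repair-compromised yeast strain receives each compound; its growth is then quantified and normalised to vehicle-only controls.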

[17] = at 5.0 µM (retest, dose inferred, filed as 0.5)
[18] = at 50.0 µM (retest, dose inferred, filed as 5.0)

Measured: growth inhibition

CCOc1ccccc1N1C(=O)CC(Sc2ccccc2N)C1=O (stereo not drawn)
active: [4]; [18] 75% | [5]; [18] 85% | [14]; [18] 70%
inactive: [1]; at 1.2 µM 12% | [1]; at 3.7 µM 17% | [1]; at 11.0 µM 10% | [1]; at 33.0 µM 15% | [1]; at 100.0 µM 9% | [2]; at 1.2 µM 19% | [2]; at 3.7 µM 8% | [2]; at 11.0 µM 8% | [2]; at 33.0 µM 16% | [2]; at 100.0 µM 25% | [3]; at 1.2 µM 3% | [3]; at 3.7 µM -10% | [3]; at 11.0 µM -13% | [3]; at 33.0 µM -5% | [3]; at 100.0 µM 1% | [4]; at 1.2 µM 13% | [4]; at 3.7 µM 2% | [4]; [17] 39% | [4]; at 11.0 µM 17% | [4]; at 33.0 µM 10% | [4]; at 50.0 µM 0.8% | [4]; at 100.0 µM -20% | [5]; at 1.2 µM 2% | [5]; at 3.7 µM 10% | [5]; [17] 57% | [5]; at 11.0 µM -9% | [5]; at 33.0 µM 0% | [5]; at 50.0 µM -12.4% | [5]; at 100.0 µM -19% | [6]; at 1.2 µM -23% | [6]; at 3.7 µM -23% | [6]; at 11.0 µM -41% | [6]; at 33.0 µM -48% | [6]; at 100.0 µM -55% | [7]; [17] -5% | [7]; [18] 24% | [7]; at 50.0 µM 14.4% | [8]; at 1.2 µM 10% | [8]; at 3.7 µM 6% | [8]; at 11.0 µM 1% | [8]; at 33.0 µM -15% | [8]; at 100.0 µM -19% | [9]; [17] 39% | [9]; [18] 1% | [9]; at 50.0 µM -13.9% | [10]; at 1.2 µM -4% | [10]; at 3.7 µM 1% | [10]; [17] 30% | [10]; at 11.0 µM -10% | [10]; at 33.0 µM -23% | [10]; [18] 38% | [10]; at 50.0 µM 11.4% | [10]; at 100.0 µM -38% | [11]; at 1.2 µM -2% | [11]; at 3.7 µM -7% | [11]; at 11.0 µM -8% | [11]; at 33.0 µM -7% | [11]; at 100.0 µM -13% | [12]; at 1.2 µM -10% | [12]; at 3.7 µM -18% | [12]; at 11.0 µM -33% | [12]; at 33.0 µM -18% | [12]; at 100.0 µM -24% | [13]; at 1.2 µM 16% | [13]; at 3.7 µM 5% | [13]; at 11.0 µM 6% | [13]; at 33.0 µM 14% | [13]; at 100.0 µM -1% | [14]; [17] 37% | [14]; at 50.0 µM 16.5% | [15]; at 1.2 µM 1% | [15]; at 3.7 µM -12% | [15]; at 11.0 µM -22% | [15]; at 33.0 µM -13% | [15]; at 100.0 µM -24%

Cc1ccc(S(=O)(=O)N/N=C/c2c(O)ccc3ccccc23)cc1
active: [16]; at 11.0 µM 81% | [16]; at 33.0 µM 83% | [16]; at 100.0 µM 79% | [1]; at 100.0 µM 84% | [4]; at 11.0 µM 79% | [4]; at 33.0 µM 82% | [4]; [18] 86% | [4]; at 50.0 µM 79.9% | [4]; at 100.0 µM 78% | [5]; [18] 79% | [5]; at 50.0 µM 79.5% | [5]; at 100.0 µM 79% | [6]; at 33.0 µM 73% | [6]; at 100.0 µM 83% | [7]; [18] 91% | [8]; at 100.0 µM 71% | [9]; [18] 89% | [10]; at 33.0 µM 70% | [10]; [18] 85% | [10]; at 100.0 µM 77% | [11]; at 33.0 µM 81% | [11]; at 100.0 µM 88% | [12]; at 100.0 µM 78% | [13]; at 11.0 µM 76% | [13]; at 33.0 µM 80% | [13]; at 100.0 µM 87% | [14]; at 50.0 µM 78.5% | [15]; at 11.0 µM 87% | [15]; at 33.0 µM 87% | [15]; at 100.0 µM 83%
inactive: [16]; at 1.2 µM -8% | [16]; at 3.7 µM 9% | [1]; at 1.2 µM -8% | [1]; at 3.7 µM -15% | [1]; at 11.0 µM 37% | [1]; at 33.0 µM 59% | [2]; at 1.2 µM -6% | [2]; at 3.7 µM 3% | [2]; at 11.0 µM -16% | [2]; at 33.0 µM -8% | [2]; at 100.0 µM 24% | [4]; at 1.2 µM 19% | [4]; at 3.7 µM 10% | [4]; [17] 36% | [5]; at 1.2 µM -1% | [5]; at 3.7 µM 1% | [5]; [17] 53% | [5]; at 11.0 µM 55% | [5]; at 33.0 µM 66% | [6]; at 1.2 µM -14% | [6]; at 3.7 µM -14% | [6]; at 11.0 µM 59% | [7]; [17] -10% | [8]; at 1.2 µM -17% | [8]; at 3.7 µM 8% | [8]; at 11.0 µM 52% | [8]; at 33.0 µM 58% | [9]; [17] 21% | [10]; at 1.2 µM 17% | [10]; at 3.7 µM 34% | [10]; [17] 37% | [10]; at 11.0 µM 55% | [11]; at 1.2 µM -5% | [11]; at 3.7 µM -9% | [11]; at 11.0 µM 43% | [12]; at 1.2 µM -30% | [12]; at 3.7 µM -42% | [12]; at 11.0 µM 49% | [12]; at 33.0 µM 56% | [13]; at 1.2 µM 26% | [13]; at 3.7 µM 42% | [14]; [17] 44% | [14]; [18] 64% | [15]; at 1.2 µM 8% | [15]; at 3.7 µM 17%
